Experimental data: PubChem BioAssay (NCATS)
Records with an inconclusive call do not appear. Entries that show only a call come without a potency. Values without a mark were called inactive. Calls of active or inactive are those of the source. Calls follow the shape of the dose curve; as a rule, active = well fitted curve in the direction sought with a large enough effect; inconclusive = small, poorly fitted or top-dose-only effect, or another doubt; inactive = no such curve, though single readings can be large; an effect the other way counts as inactive or inconclusive.

What was measured:
[1] = target: Aldehyde dehydrogenase, mitochondrial (Homo sapiens) (UniProt P05091); assay: qHTS for Inhibitors of the Aldehyde Dehydrogenase Family (ALDH2) Primary screen (AID 2061308); also: nearly all actives have a fitted effect of over 55% in size; also: potency is read from the fitted curve at half-maximal effect
[2] = target: Retinaldehyde dehydrogenase 3 (Homo sapiens) (UniProt P47895); assay: qHTS for Inhibitors of the Aldehyde Dehydrogenase Family (ALDH1A3) Confirmatory screens (AID 2061311); also: nearly all actives have a fitted effect of over 60% in size; also: potency is read from the fitted curve at half-maximal effect
[3] = target: Retinaldehyde dehydrogenase 3 (Homo sapiens) (UniProt P47895); assay: qHTS for Inhibitors of the Aldehyde Dehydrogenase Family (ALDH1A3) Primary screen (AID 2061315)
[4] = target: Aldehyde dehydrogenase 1A1 (Homo sapiens) (UniProt P00352); assay: qHTS for Inhibitors of the Aldehyde Dehydrogenase Family (ALDH1A1) Confirmatory screens (AID 2061316); also: nearly all actives have a fitted effect of over 65% in size; also: potency is read from the fitted curve at half-maximal effect
[5] = target: Retinaldehyde dehydrogenase 3 (Homo sapiens) (UniProt P47895); assay: qHTS for Inhibitors of the Aldehyde Dehydrogenase Family (ALDH1A3) Validation screen (AID 2061312); also: nearly all actives have a fitted effect of over 45% in size; also: potency is read from the fitted curve at half-maximal effect

SMILES: Cc1ccc(S(=O)(=O)Nc2ccc(NS(=O)(=O)c3ccc(C)cc3)c3ncccc23)cc1
- Potency [1]: inactive
- Potency [2]: 15.9 µM (active)
- Potency [3]: inactive
- Potency [4]: inactive

SMILES: CC(C)Oc1ccc(C(=O)NC(CNC(=O)CN(C)C)Cc2ccc(-c3cn4cccc(C(C)O)c4n3)cc2)cc1Cl (centres undefined)
- Potency [1]: inactive
- Potency [5]: inactive
- Potency [3]: inactive

SMILES: COc1cccc(CNc2ccc(S(=O)(=O)Nc3cccc4ccncc34)cc2)c1O
- Potency [1]: inactive
- Potency [2]: 22.5 µM (active)
- Potency [3]: inactive
- Potency [4]: inactive

SMILES: Fc1ccc(C2CCNC[C@H]2COc2ccc3c(c2)OCO3)cc1 (some centres undefined)
- Potency [1]: inactive
- Potency [5]: inactive
- Potency [3]: inactive

SMILES: NC(=O)C1CCN(c2nc(-c3ccccc3-c3ccccc3)cs2)CC1
- Potency [1]: inactive
- Potency [2]: 2.83 µM (active)
- Potency [4]: 3.18 µM (active)

SMILES: COc1ccc(C2=N[C@@H](c3ccc(Cl)cc3)[C@@H](c3ccc(Cl)cc3)N2C(=O)N2CCNC(=O)C2)c(OC(C)C)c1
- Potency [1]: inactive
- Potency [5]: inactive
- Potency [3]: inactive

SMILES: CC(=O)OC12COC1CC(O)C1(C)C(=O)C(O)C3=C(C)C(OC(=O)C(O)C(NC(=O)OC(C)(C)C)c4ccccc4)CC(O)(C(OC(=O)c4ccccc4)C21)C3(C)C (centres undefined)
- Potency [1]: inactive
- Potency [5]: inactive
- Potency [3]: inactive

SMILES: CCS(=O)(=O)N(Cc1cccnc1)c1cccc(-c2ccc(C#N)cc2)c1
- Potency [1]: inactive
- Potency [5]: 6.31 µM (active)

SMILES: CC(=O)Nc1cccc2c1c(Sc1ccc(Cl)cc1)c(C)n2CC(=O)O
- Potency [1]: inactive
- Potency [5]: inactive
- Potency [3]: inactive

SMILES: Cc1cc(C)nc(NC(=S)N2CCN(c3cccc4[nH]ccc34)CC2)c1
- Potency [1]: inactive
- Potency [2]: 7.12 µM (active)
- Potency [3]: inactive
- Potency [4]: 8.96 µM (active)

SMILES: N#Cc1ccc2[nH]c(O)c(-c3ccc(CN4CCOCC4)cn3)c2c1
- Potency [1]: inactive
- Potency [5]: 10 µM (active)

SMILES: Cc1cnc(-c2ccccc2N(C)C)nc1NCc1ccc(-c2cccnc2)cc1
- Potency [1]: inactive
- Potency [2]: 3.55 µM (active)
- Potency [3]: inactive
- Potency [4]: 14.2 µM (active)

SMILES: CC(C)(C)CC(C)(C)c1ccc(OCCOCC[N+](C)(C)Cc2ccccc2)cc1
- Potency [1]: inactive
- Potency [5]: inactive
- Potency [3]: inactive

SMILES: COc1cc(C(=O)O)ccc1NC(=O)C1NC(CC(C)(C)C)C(C#N)(c2ccc(Cl)cc2F)C1c1cccc(Cl)c1F (centres undefined)
- Potency [1]: inactive
- Potency [5]: inactive
- Potency [3]: inactive

SMILES: O=C(NC1(c2ccccc2)CC1)c1c(CN2CCC(N3CCCCC3)CC2)c(-c2cccc(C(F)(F)F)c2)nc2cc(Br)ccc12
- Potency [1]: inactive
- Potency [5]: inactive
- Potency [3]: inactive

SMILES: O=C(NC1Cc2ccccc2N(C[C@@H](O)CO)C1=O)c1cc2cc(Cl)sc2[nH]1 (some centres undefined)
- Potency [1]: inactive
- Potency [5]: inactive
- Potency [3]: inactive

SMILES: COc1ccc(N(C(=O)Nc2c(C)cccc2C)c2cc(Nc3ccc(N4CCN(C)CC4)cc3)ncn2)c(OC)c1
- Potency [1]: inactive
- Potency [5]: inactive
- Potency [3]: inactive

SMILES: O=C(NCCCN1CCNCC1)c1cccc(-c2cc(O)c3ncccc3c2)c1
- Potency [1]: inactive
- Potency [2]: 10.1 µM (active)
- Potency [3]: inactive
- Potency [4]: inactive

SMILES: C[C@@H](CN1CCC(n2c(=O)[nH]c3cc(Cl)ccc32)CC1)NC(=O)c1ccc2ccccc2c1
- Potency [1]: inactive
- Potency [5]: inactive
- Potency [3]: inactive

SMILES: COc1ccc(NC(=O)Nc2ccc(-c3nc4ccccc4[nH]3)cc2)cc1OC
- Potency [1]: inactive
- Potency [2]: inactive
- Potency [3]: inactive

SMILES: Cc1ccc(C(=O)N(CCCN)C(c2oc3cc(Cl)ccc3c(=O)c2Cc2ccccc2)C(C)C)cc1 (centres undefined)
- Potency [1]: inactive
- Potency [5]: inactive
- Potency [3]: inactive

SMILES: Cc1ccc(CNc2cccc(N3CCCCC3)c2)cc1
- Potency [1]: inactive
- Potency [2]: 22.5 µM (active)
- Potency [3]: inactive

SMILES: CC(=O)NC(c1cccs1)c1cc(Br)c2cccnc2c1O (centres undefined)
- Potency [1]: inactive
- Potency [2]: 10.1 µM (active)
- Potency [3]: inactive

SMILES: Cc1ccnc(NC(=S)N2CCN(c3ccc4ccccc4n3)CC2)c1
- Potency [1]: 2.82 µM (active)
- Potency [2]: 11.3 µM (active)
- Potency [4]: 3.18 µM (active)

SMILES: Cc1cc(C)nc(NCc2ccc(O)c3ncccc23)c1
- Potency [1]: 11.2 µM (active)
- Potency [2]: 5.04 µM (active)
- Potency [4]: 11.3 µM (active)

SMILES: CN(C)C(=O)COC(=O)c1cc(-c2ccc(C3CCNCC3)cc2)c2ccc(-c3ccc(C(F)(F)F)cc3)cc2c1
- Potency [1]: inactive
- Potency [5]: inactive
- Potency [3]: inactive

SMILES: COc1ccc(C2NC(=O)c3ccccc3N2)cc1COc1ccc(NC(C)=O)cc1 (centres undefined)
- Potency [1]: inactive
- Potency [2]: inactive
- Potency [3]: inactive

SMILES: CNC(=O)C1=C(C)NC(Nc2nc3ccccc3o2)=NC1c1[nH]ncc1Cl (centres undefined)
- Potency [1]: inactive
- Potency [2]: inactive
- Potency [3]: inactive

SMILES: CC1(C)N=C(Nc2nc3ccccc3o2)NC2=C1C(=O)CCC2
- Potency [1]: inactive
- Potency [2]: inactive
- Potency [3]: inactive

SMILES: C#CCNCc1cc2cc(OCc3ccccc3)ccc2[nH]1
- Potency [1]: inactive
- Potency [5]: inactive
- Potency [3]: inactive

SMILES: O=C(CCCCCCC(=O)Nc1ccc(C2OC(CSc3nc(-c4ccccc4)c(-c4ccccc4)o3)CC(c3ccc(CO)cc3)O2)cc1)NO (centres undefined)
- Potency [1]: inactive
- Potency [5]: 10 µM (active)

SMILES: Cc1cc(C)nc(NC(=S)N2CCN(c3ccc4nonc4c3)CC2)c1
- Potency [1]: inactive
- Potency [2]: 15.9 µM (active)
- Potency [3]: inactive
- Potency [4]: 11.3 µM (active)
